Measured values taken from PubChem BioAssay (Tox21).
Values joined by “and” are separate entries in the source; they are usually repeats but may differ in a detail not shown here. Identical values can stand only once. Inconclusive results are not listed. A call without a number means that no potency is given here. Active and inactive are the calls of the source. Unless noted, calls come from the whole dose curve.

How the values were obtained:
[1] = Nuclear factor erythroid 2-related factor 2/antioxidant responsive element (Nrf2/ARE) small molecule agonists: qHTS cell viability counter screen in human keratinocytes (AID 1919968; active = well fitted curve in the direction sought with a large enough effect in the repeat runs; an effect the other way counts as inactive or inconclusive; note: nearly all actives have a fitted effect of over 55% in size; note: potency is the fitted concentration of half-maximal effect)
Procedure, shortened: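 In human HaCaT keratinocytes stably expressing an ARE-driven luciferase, compound exposure lasted 23 h at 37 C under 5% CO2. Viable cells are quantified with a protease-based fluorogenic reagent (CellTiter-Fluor) read 1 h after addition.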

[2] = Nuclear factor erythroid 2-related factor 2/antioxidant responsive element (Nrf2/ARE) small molecule agonists: luciferase reporter gene qHTS assay in human keratinocytes (AID 1919969); note: nearly all actives have a fitted effect of over 35% in size; note: potency is the fitted concentration of half-maximal effect
[3] = target: Gonadotropin-releasing hormone receptor (Homo sapiens) (UniProt P30968); assay: Human gonadotropin-releasing hormone receptor (GnRHR) small molecule agonists, calcium flux assay in GnRHR-HEK293 cells (AID 1920063); note: nearly all actives have a fitted effect of over 35% in size
Chain of Gonadotropin-releasing hormone receptor (Homo sapiens) (P30968 whole entry, looked up): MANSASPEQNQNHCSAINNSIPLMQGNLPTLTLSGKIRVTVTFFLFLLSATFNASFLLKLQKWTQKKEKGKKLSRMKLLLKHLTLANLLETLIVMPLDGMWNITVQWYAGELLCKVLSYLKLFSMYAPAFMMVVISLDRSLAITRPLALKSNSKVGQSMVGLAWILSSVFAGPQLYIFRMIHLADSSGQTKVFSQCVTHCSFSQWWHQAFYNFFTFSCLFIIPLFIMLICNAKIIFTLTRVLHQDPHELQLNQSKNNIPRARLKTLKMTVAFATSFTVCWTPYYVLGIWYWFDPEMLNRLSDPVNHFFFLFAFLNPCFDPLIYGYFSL
Procedure, shortened: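 Intracellular calcium rise is the read-out: engineered human GnRHR HEK293 cells, dye-loaded, are exposed to DMSO-dissolved compounds and fluorescence at Ex/Em 480/540 is tracked for 3 min.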

[4] = target: KiSS-1 receptor (Homo sapiens) (UniProt Q969F8); assay: Human kisspeptin (KISS1R) small molecule agonists, calcium flux assay in KISS1R-HEK293 cells (AID 1920064; active = well fitted curve in the direction sought with a large enough effect in the repeat runs; an effect the other way counts as inactive or inconclusive)
Chain of KiSS-1 receptor (Homo sapiens) (Q969F8 whole entry, looked up): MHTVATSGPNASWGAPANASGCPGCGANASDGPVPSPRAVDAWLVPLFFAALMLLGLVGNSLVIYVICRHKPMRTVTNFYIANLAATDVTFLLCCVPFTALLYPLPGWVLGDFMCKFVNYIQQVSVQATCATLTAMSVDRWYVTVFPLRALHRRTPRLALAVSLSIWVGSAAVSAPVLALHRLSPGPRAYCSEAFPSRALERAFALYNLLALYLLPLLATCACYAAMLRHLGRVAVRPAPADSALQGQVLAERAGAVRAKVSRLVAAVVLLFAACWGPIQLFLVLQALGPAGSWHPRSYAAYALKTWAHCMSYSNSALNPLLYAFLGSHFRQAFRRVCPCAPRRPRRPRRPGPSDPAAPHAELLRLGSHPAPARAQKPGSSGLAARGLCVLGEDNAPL
Procedure, shortened: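 Concentration-response testing used 15 concentrations in triplicate on human KISS1R-expressing HEK293 cells. Calcium-dependent fluorescence (Ex/Em 480/540) was followed kinetically for 3 min after compound transfer.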

[5] = G protein-coupled receptor (GPCR) small molecule agonists, calcium flux assay: HEK293 wild type cell line counter screen (AID 1920065)
Procedure, shortened: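 Fluorescence intensity signals activation. After overnight (18 h) culture and a 1 h calcium dye load at 37 C, compounds are added by pin tool and the plate read at 480/540 nm for 3 min in 1 s steps.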

[6] = p53 small molecule agonists, cell-based qHTS assay with human liver microsomes (AID 1963577);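 note: p53 response element beta-lactamase reporter cells with liver microsomes plus NADPH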
Procedure, shortened: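 Reporter activation was measured by LiveBLAzer fluorescence intensity in p53RE-bla cells, which had been exposed to compounds for 16 h at 37 C alongside 0.5 mg/mL human liver microsomes and 0.5 mg/mL NADPH (final concentrations).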

[7] = p53 small molecule agonists, cell-based qHTS assay with rat liver microsomes (AID 1963578)
Procedure, shortened: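 Compound in DMSO added to p53RE-bla cells 5 h post-plating; rat microsomes/NADPH 0.5 mg/mL final; 16 h, 37 C; LiveBLAzer 2 h RT.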

[8] = p53 small molecule agonists, cell-based qHTS assay with human liver microsomes: qHTS cell viability counter screen (AID 1963579); note: nearly all actives have a fitted effect of over 45% in size
Procedure, shortened: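 HLM-supplemented (0.5 mg/mL final) and NADPH-supplemented (0.5 mg/mL final) p53RE-bla cultures, 4,000 cells per well, were dosed with compounds in DMSO for 16 h at 37 C; luminescent ATP detection (CellTiter-Glo, 30 min, room temperature) quantified surviving cells.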

[9] = p53 small molecule agonists, cell-based qHTS assay: qHTS cell viability counter screen (AID 1963581); note: nearly all actives have a fitted effect of over 45% in size
Procedure, shortened: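 Luminescence from CellTiter-Glo, reflecting ATP content, serves as the cytotoxicity measure; it is taken after the 2 h reporter substrate step in HCT-116 p53RE-bla cells dosed for 16 h at 37 C.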

[10] = target: 5-hydroxytryptamine receptor 2A (Homo sapiens) (UniProt P28223); assay: 5-hydroxytryptamine receptor 2A (HTR2A) small molecule agonists, cell-based qHTS assay (AID 1963587); note: nearly all actives have a fitted effect of over 30% in size
Chain of 5-hydroxytryptamine receptor 2A (Homo sapiens) (P28223 whole entry, looked up): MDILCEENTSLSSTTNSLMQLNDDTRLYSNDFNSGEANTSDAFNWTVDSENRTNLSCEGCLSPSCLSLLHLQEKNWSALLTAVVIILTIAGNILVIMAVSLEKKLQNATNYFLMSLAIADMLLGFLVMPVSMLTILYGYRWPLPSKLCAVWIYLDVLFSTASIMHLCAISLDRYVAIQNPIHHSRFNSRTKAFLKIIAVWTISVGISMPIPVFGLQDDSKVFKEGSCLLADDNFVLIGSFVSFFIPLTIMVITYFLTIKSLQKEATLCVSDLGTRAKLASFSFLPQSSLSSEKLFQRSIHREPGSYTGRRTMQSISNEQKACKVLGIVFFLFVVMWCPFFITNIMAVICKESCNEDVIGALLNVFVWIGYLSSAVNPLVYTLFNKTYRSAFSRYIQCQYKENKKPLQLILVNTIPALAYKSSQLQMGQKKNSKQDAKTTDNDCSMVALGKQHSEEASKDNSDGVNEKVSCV
Procedure, shortened: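 HTR2A-CHO cells, plated 18 h at 37 C/5% CO2, dye-loaded 1 h at 37 C; compounds in DMSO added by pin tool (agonist mode). Intracellular calcium flux read as kinetic fluorescence on FDSS over 2 min at 1 s intervals.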

[11] = target: Muscarinic acetylcholine receptor M1 (Homo sapiens) (UniProt P11229); assay: Cholinergic receptor muscarinic 1 (CHRM1) small molecule antagonists, cell-based qHTS assay (AID 1963588); note: nearly all actives have a fitted effect of over 40% in size
Chain of Muscarinic acetylcholine receptor M1 (Homo sapiens) (P11229 whole entry, looked up): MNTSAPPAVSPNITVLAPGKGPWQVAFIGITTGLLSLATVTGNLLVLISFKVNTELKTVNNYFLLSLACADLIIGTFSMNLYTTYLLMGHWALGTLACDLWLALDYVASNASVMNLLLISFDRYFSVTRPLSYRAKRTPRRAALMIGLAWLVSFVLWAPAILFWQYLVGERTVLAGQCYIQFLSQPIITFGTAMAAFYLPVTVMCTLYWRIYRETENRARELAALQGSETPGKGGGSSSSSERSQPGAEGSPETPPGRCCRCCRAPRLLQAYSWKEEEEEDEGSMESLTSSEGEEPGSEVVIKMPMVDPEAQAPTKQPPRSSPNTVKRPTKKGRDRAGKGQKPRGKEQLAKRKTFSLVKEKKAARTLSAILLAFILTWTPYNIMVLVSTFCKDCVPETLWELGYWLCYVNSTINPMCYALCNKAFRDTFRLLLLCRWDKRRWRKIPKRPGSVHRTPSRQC
Procedure, shortened: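 Compounds were tested at 15 concentrations in three independent runs. Dye-loaded CHRM1-CHO cells were exposed 5 min at room temperature before stimulation by acetylcholine added at 50nM. Intracellular calcium was read kinetically on FDSS for 3 min.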

[12] = target: Muscarinic acetylcholine receptor M1 (Homo sapiens) (UniProt P11229); assay: Cholinergic receptor muscarinic 1 (CHRM1) small molecule agonists, cell-based qHTS assay (AID 1963589); note: nearly all actives have a fitted effect of over 35% in size
Procedure, shortened: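 Fluorescent calcium dye reports M1 activation in stably transfected CHO cells. Compounds, 15 concentrations, added after 1 h dye loading at 37 C; kinetic reading at 1 sec intervals.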

[13] = cAMP Responsive Elements (CRE) small molecule agonists, cell-based qHTS assay (AID 1963590)
Procedure, shortened: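 Compound exposure lasted 3 h at 37 C/5% CO2 in CRE-bla HEK 293T cells grown in assay medium with 10% dialyzed FBS and 25 mM HEPES. Reporter signal came from LiveBLAzer B/G FRET substrate, 2 h, room temperature.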

[14] = cAMP Responsive Elements (CRE) small molecule antagonists, cell-based qHTS assay (AID 1963591; active = well fitted inhibition curve with a large enough effect in the signal ratio in the repeat runs, not every such curve was filed as active; the % refers to the signal ratio)
Procedure, shortened: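 Stimulation used NKH477 at a final 0.25 uM for 3 h in compound-treated CRE-bla HEK293T cells, seeded 18 h beforehand. Reporter activity was measured with LiveBLAzer B/G FRET substrate after 2 h at room temperature.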

[15] = target: D(2) dopamine receptor (Homo sapiens) (UniProt P14416); assay: Dopamine D2 receptor (DRD2) small molecule agonists, cell-based qHTS assay (AID 1963594); note: nearly all actives have a fitted effect of over 35% in size
Chain of D(2) dopamine receptor (Homo sapiens) (P14416 whole entry, looked up): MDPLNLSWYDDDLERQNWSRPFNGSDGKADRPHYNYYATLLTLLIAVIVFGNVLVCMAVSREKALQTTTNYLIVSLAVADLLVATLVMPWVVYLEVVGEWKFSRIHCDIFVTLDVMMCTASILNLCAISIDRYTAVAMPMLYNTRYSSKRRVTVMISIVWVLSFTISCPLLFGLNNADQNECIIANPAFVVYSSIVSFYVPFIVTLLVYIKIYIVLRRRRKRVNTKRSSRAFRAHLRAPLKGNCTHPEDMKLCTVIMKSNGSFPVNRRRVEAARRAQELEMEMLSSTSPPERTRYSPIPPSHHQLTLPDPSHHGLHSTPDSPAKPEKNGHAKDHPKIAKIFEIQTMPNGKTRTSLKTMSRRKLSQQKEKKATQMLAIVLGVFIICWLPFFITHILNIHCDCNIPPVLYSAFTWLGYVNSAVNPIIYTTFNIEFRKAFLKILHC
Procedure, shortened: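 HEK293 cells stably expressing DRD2 were cultured 24 h at 37 C, then given Ro20-1724 (0.1 mM final) and compounds for 10 min at room temperature. NKH477 (200nM) was then added for 30 min. cAMP was read by HTRF.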

[16] = target: D(2) dopamine receptor (Homo sapiens) (UniProt P14416); assay: Dopamine D2 receptor (DRD2) small molecule antagonists, cell-based qHTS assay (AID 1963595; active = well fitted inhibition curve with a large enough effect in the signal ratio in the repeat runs, with a control signal flat; the % refers to the signal ratio)
Procedure, shortened: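 Human DRD2 antagonist qHTS measuring cAMP by HTRF. The cells are exposed to compound for 10 min, then to NKH477 (200 nM) and quinpirole (12 nM) for 30 min at RT, with Ro20-1724 (0.1 mM) present throughout.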

[17] = p53 small molecule agonists, cell-based qHTS assay with rat liver microsomes: qHTS cell viability counter screen (AID 1963580); note: nearly all actives have a fitted effect of over 45% in size
Procedure, shortened: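 Luminescent ATP readout (CellTiter-Glo, 30 min at room temperature) reports viability of p53RE-bla HCT-116 cells after 16 h at 37 C with test compounds under metabolic activation by rat liver microsomes and NADPH at 0.5 mg/mL final each.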

[18] = p53 small molecule agonists, cell-based qHTS assay (AID 1963582; active = well fitted activation curve with a large enough effect in the signal ratio in the repeat runs, not every such curve was filed as active; the % refers to the signal ratio)
Procedure, shortened: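 After plating, p53RE-bla cells sat 5 h in the incubator; compounds or DMSO vehicle were pinned in; a 16 h incubation at 37 C followed; FRET substrate was added and, 2 h later at RT, fluorescence was measured.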

[19] = target: 5-hydroxytryptamine receptor 2A (Homo sapiens) (UniProt P28223); assay: 5-hydroxytryptamine receptor 2A (HTR2A) small molecule antagonists, cell-based qHTS assay (AID 1963586); note: nearly all actives have a fitted effect of over 45% in size; note: potency is the fitted concentration of half-maximal effect
Procedure, shortened: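 CHO cells stably expressing human HTR2A were plated for 18 h at 37 C, then loaded with calcium dye for 1 h. Compounds were preincubated 5 min at room temperature before DOI (4 nM solution) was added. Kinetic fluorescence was read for 3 min.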

[20] = target: Beta-2 adrenergic receptor (Homo sapiens) (UniProt P07550); assay: Adrenergic beta2 receptor (ADRB2) small molecule antagonists, cell-based qHTS assay (AID 1963592); note: series mostly up to about 92 µM; nearly all actives have a fitted effect of over 50% in size
Chain of Beta-2 adrenergic receptor (Homo sapiens) (P07550 whole entry, looked up): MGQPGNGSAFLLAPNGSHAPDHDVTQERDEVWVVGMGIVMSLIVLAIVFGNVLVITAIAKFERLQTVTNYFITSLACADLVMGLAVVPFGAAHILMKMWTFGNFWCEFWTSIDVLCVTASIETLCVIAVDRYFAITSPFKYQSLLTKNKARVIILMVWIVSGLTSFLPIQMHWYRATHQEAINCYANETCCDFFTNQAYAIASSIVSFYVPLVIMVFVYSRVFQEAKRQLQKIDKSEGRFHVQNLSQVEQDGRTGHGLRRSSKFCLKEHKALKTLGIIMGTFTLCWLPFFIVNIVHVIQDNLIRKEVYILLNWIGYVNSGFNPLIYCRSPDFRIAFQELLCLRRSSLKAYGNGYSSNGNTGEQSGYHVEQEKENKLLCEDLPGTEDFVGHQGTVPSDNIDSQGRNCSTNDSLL
Procedure, shortened: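 Assay format: CHO-ADRB2 cells, 18-20hr seeding at 37C/5% CO2, then compound plus 1nM isoproterenol agonist mix for 0.5hr RT. Homogeneous time-resolved fluorescence cAMP detection after 1hr, expressed as 665/615 nm ratio.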

Row | Compound | Potency [1] | Potency [2] | Potency [3] | Potency [4] | Potency [5] | Potency [6] | Potency [7] | Potency [8] | Potency [9] | Potency [10] | Potency [11] | Potency [12] | Potency [13] | Potency [14] | Potency [15] | Potency [16] | Potency [17] | Potency [18] | Potency [19] | Potency [20]
1 | CC(=O)Nc1c(I)cc(I)c(C(=O)O)c1I | inactive | inactive | inactive | inactive | inactive | inactive | inactive | inactive | inactive | inactive | inactive | inactive | inactive | inactive | inactive | inactive |  |  |  | 
2 | Nc1ccncc1N | inactive | inactive | inactive | inactive | inactive | inactive | inactive |  | inactive | inactive | inactive | inactive | inactive | inactive | inactive | inactive | inactive | inactive | inactive | inactive
3 | CC1CCCC(=O)C1=O (stereo unspecified) | inactive | inactive | inactive | inactive | inactive | inactive | inactive | inactive | inactive | inactive | inactive | inactive | inactive | inactive | inactive | inactive |  |  | inactive | inactive
4 | C=CCS(=O)(=O)O | inactive | inactive | inactive | inactive | inactive | inactive | inactive |  | inactive | inactive | inactive | inactive | inactive | inactive | inactive | inactive | inactive | inactive | inactive | inactive
5 | Fc1ccccc1-c1ccccc1 | inactive | inactive | inactive | inactive | inactive | inactive | inactive | inactive | inactive | inactive |  | inactive | inactive |  | inactive | inactive |  | inactive | inactive | inactive
6 | CCC(C)(Oc1ccc(C2(c3ccc(OC(C)(CC)C(=O)O)cc3)CCCCC2)cc1)C(=O)O (stereo unspecified) | inactive | inactive | inactive | inactive | inactive | inactive | inactive | inactive | inactive | inactive | inactive |  | inactive | inactive | inactive |  |  | inactive | inactive | inactive
7 | COc1cc(CCC(C)=O)ccc1O | inactive | inactive | inactive | inactive | inactive | inactive | inactive |  | inactive | inactive | inactive | inactive | inactive | inactive | inactive |  | inactive | inactive | 3.75 µM (active) | inactive
8 | O=C(O[C@@H]1Cc2c(O)cc(O)cc2O[C@@H]1c1cc(O)c(O)c(O)c1)c1cc(O)c(O)c(O)c1 | inactive | inactive | inactive | inactive | inactive | inactive | inactive | inactive | inactive | inactive | inactive | inactive |  | inactive | inactive | inactive |  | inactive | inactive | inactive
9 | CCc1ccc(Br)cc1 | inactive | inactive | inactive | inactive | inactive | inactive | inactive | inactive | inactive | inactive | inactive | inactive | inactive |  |  | inactive |  | inactive | inactive | inactive
10 | C=C(C)[C@H]1CC=C(C)CC1 | inactive | inactive | inactive | inactive | inactive | inactive | inactive | inactive | inactive |  | inactive | inactive | inactive | inactive |  |  |  | inactive | inactive | inactive
11 | COC(=O)c1cc(Cl)ccc1NS(=O)(=O)C(F)(F)F | inactive | inactive | inactive | inactive | inactive | inactive | inactive | inactive | inactive | inactive | inactive |  | inactive | inactive | inactive | inactive |  | inactive | inactive | inactive
12 | CC(=O)Nc1ccc(N=Nc2cc(C)ccc2O)cc1 | inactive | inactive | inactive | inactive | inactive | inactive | inactive | inactive | inactive | inactive |  | inactive | inactive | inactive | inactive | inactive |  | inactive | inactive | inactive
13 | CC(C)(CCl)c1ccccc1 | inactive | inactive | inactive | inactive | inactive | inactive | inactive |  | inactive | inactive | inactive | inactive | inactive | inactive | inactive | inactive | inactive | inactive | inactive | inactive
14 | BrC1CCC(Br)C(Br)CCC(Br)C(Br)CCC1Br (stereo unspecified) | 17.2 µM (active) | 9.65 µM (active) and 16.3 µM (active) | inactive | inactive | inactive | inactive | inactive | inactive | inactive | inactive | inactive | inactive | inactive | inactive | inactive | inactive |  |  | inactive | inactive
15 | O=C(NCN1CCOCC1)c1cnccn1 | inactive | inactive | inactive | inactive | inactive | inactive | inactive |  | inactive | inactive | inactive | inactive | inactive | inactive | inactive |  | inactive | inactive | inactive | inactive
